Pf Dd2 inh: blocks in vitro growth of P. falciparum Dd2; P. falciparum Dd2 growth, SYBR Green, 72 h; Potency, µM (titrated, usually from 28.9 µM), for inactives: top-dose activity, negative = inhibition, actives largely listed as inhibitors; 120,000 compounds, 4.3% hits; active = well fitted inhibition curve with a large enough effect;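 note: plate controls were DMSO vehicle for no effect and reference drug for full effect; nearly all actives have a fitted effect of over 65% in size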
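Readout: SYBR Green fluorescence, 485 nm excitation, 535 nm emission, after ~16 h lysis at 37C. Before that, Dd2-infected red cells (2.5% hematocrit) grew 72 h with compound, 29 uM top final concentration.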
An asterisk follows results filed as active; [ ] = another dose, or the depositor's remark. This excerpt belongs to a sample that is enriched for hits. Potency is the fitted concentration of half-maximal effect.

For CCNC(=O)NC[C@@H]1C=C(C)[C@H](CC(=O)NCc2ccccn2)C[C@H]1C(C)C the results were Pf Dd2 inh -2%[44.1 µM].
Screening O=C(NCc1ccccc1)c1noc(-c2ccc(F)cc2)n1 returned Pf Dd2 inh 43%.
`Cc1noc(-c2ccc(C(C)(C)C)cc2)c1C(=O)NCc1cccc(Cl)c1` gave Pf Dd2 inh -1%.
`Cc1ccc(Cn2ccnc2SCC(=O)NCc2ccccc2Cl)cc1` gave Pf Dd2 inh 42%.
Screening CN(Cc1cn(-c2ccccc2)nn1)C1CCSCC1 returned Pf Dd2 inh -23%.
`CC1=C(C(=O)Nc2ccccc2)C(c2ccccc2Cl)n2ncc(C(=O)Nc3cccc(C)c3)c2N1` (stereo not drawn) gave Pf Dd2 inh 3.2µM*.
For O=C(NCc1ccco1)c1c[nH]c2ccc(S(=O)(=O)Nc3ccc(F)cc3F)cc2c1=O the results were Pf Dd2 inh 28%.
For Cc1ccc(C(=O)N2CCCN(Cc3ccncc3)C(c3ccccc3)CC(=O)NCC2)cn1 (stereo not drawn) the results were Pf Dd2 inh inactive.
`CNC(=O)CCn1ncc2cc(OC3CCc4cccc(-c5cccc(F)c5)c43)ccc21` (stereo not drawn) gave Pf Dd2 inh inactive.
`CCOc1ccc(CN2C(=O)c3ccccc3Sc3ccc(C(=O)O)cc32)cc1` gave Pf Dd2 inh 93%.
Screening CN(C)CCN1CC2(CCN(C(=O)CCCS(N)(=O)=O)CC2)OC1=O returned Pf Dd2 inh 5%.
For COCCNc1ccc(-c2nc(-c3ccco3)no2)cc1[N+](=O)[O-] the results were Pf Dd2 inh -21%.
Screening Cc1ccsc1C(=O)N1CCC2(CC1)CC(N(Cc1ccc(F)cc1)C1CC1)CCO2 (stereo not drawn) returned Pf Dd2 inh 10µM*.
Screening O=C(N[C@@H]1CN(Cc2ccc(F)cc2Cl)C[C@H]1CO)C1CC1 returned Pf Dd2 inh -5%.
`CCn1c(CO)nnc1C1CC(NC(=O)Cc2csc(C(C)=O)c2)C1` (stereo not drawn) gave Pf Dd2 inh -6%.
CCOC(=O)c1ccc(N2C(=O)c3n[nH]c(-c4cccs4)c3C2c2ccc(C)cc2)cc1 (stereo not drawn) was read as Pf Dd2 inh 49%.
Screening CCc1ccccc1NC(=O)c1cc(S(=O)(=O)NC2CCCC2)ccc1F returned Pf Dd2 inh -1%.
Screening O=C(COc1ccc(F)cc1)N1CCc2nn(Cc3ccccc3)c(=O)n2CC1 returned Pf Dd2 inh -30%.
Screening COc1ccc(Br)c2c1-c1nc(NC(=O)c3ccccc3SC)sc1C2 returned Pf Dd2 inh -5%.
Screening CCOC(=O)c1ccccc1NC(=O)COC(=O)CC(C)(C)CC1=NS(=O)(=O)c2ccccc2N1 returned Pf Dd2 inh 5%.
Screening O=C(Cc1cccc(F)c1)NCCn1ccn2nc(-c3ccc(F)cc3)cc2c1=O returned Pf Dd2 inh inactive.
O=C1CC(c2c(F)cccc2Cl)c2c(c3ccccc3oc2=O)O1 (stereo not drawn) was read as Pf Dd2 inh 53%.
COc1cccc(NC(=O)CN2C(=O)c3cccc4cccc2c34)c1 was read as Pf Dd2 inh 35%.
For COc1cccc(-c2ccccc2NC(=O)C2CCN(C/C(C)=C/c3ccccc3)CC2)c1 the results were Pf Dd2 inh 8.9µM*.
CCN(CC)CCNC(=O)Cn1ncc2c3ccccc3n(Cc3ccc(Cl)cc3)c2c1=O was read as Pf Dd2 inh 5µM*.
For Cc1ccc(Cl)cc1N1CCN(C(=O)c2cnn(C)c2C2CCN(C(=O)OC(C)(C)C)CC2)CC1 the results were Pf Dd2 inh 4µM*.
Screening CCc1nc2c(c(-c3ccc(Cl)cc3)n1)CN(Cc1cccc(OC)c1)CC2 returned Pf Dd2 inh 10µM*.
CC(C)CC(=O)Nc1nnc2n1CCS2 was read as Pf Dd2 inh 40%.
CN(Cc1ncc[nH]1)c1ccc(-c2nc(CCCc3ccccc3)no2)cn1 was read as Pf Dd2 inh 4.5µM*.
`Cc1ccc(C)c(S(=O)(=O)N2CC(c3nc(Cc4ccccc4)no3)C2)c1` gave Pf Dd2 inh -15%.
O=C(NC1CCN(c2cnn(Cc3ccccc3)c(=O)c2)CC1)c1ccsc1 was read as Pf Dd2 inh 10µM*.
For COCCN1C(=O)c2cccn2CC1CNC(=O)CC1CCCC1 (stereo not drawn) the results were Pf Dd2 inh -7%.
For O=C(NCCN1CCN(c2ccccc2F)CC1)C1COc2ccccc2C1 (stereo not drawn) the results were Pf Dd2 inh 3%.
For COc1ccc(-c2cc(C[C@H]3CNCC[C@H]3CC(=O)N3CCOCC3)no2)cc1 the results were Pf Dd2 inh 9%[44.1 µM].
Screening O=C1c2c(nc(COc3ccc4c(c3)OCO4)n2Cc2ccccc2)NCCN1Cc1cccc(Cl)c1 returned Pf Dd2 inh -14%.
Screening CC(C)c1ccc(NC(=O)CSC2=Nc3ccccc3C3=NC(CC(=O)NC4CCCCC4)C(=O)N23)cc1 (stereo not drawn) returned Pf Dd2 inh -2%.
`COc1cc(C)sc1C(=O)N1CCC2(CC1)OCCCC2O` (stereo not drawn) gave Pf Dd2 inh -12%.
For O=C1NCCCCCN(C(=O)c2ccccn2)[C@H]2CCC[C@@H]12 the results were Pf Dd2 inh 1%.
For N#Cc1ccc(C(=O)N2CCN(c3cc(-c4ccc(Cl)cc4)[nH]n3)CC2)cc1 the results were Pf Dd2 inh -2%.
Screening CC1CCN(S(=O)(=O)c2ccc3c(c2)N(CC(=O)N2CCN(c4ccc(Cl)cc4)CC2)C(=O)CO3)CC1 returned Pf Dd2 inh -13%.
For Cc1ccc(Nc2c(-c3ccsc3)nc3c(C)cccn23)cc1 the results were Pf Dd2 inh inactive.
`CCCNc1cc(N2CCC(CCC(=O)Nc3cc(C)ccc3C)CC2)ncn1` gave Pf Dd2 inh -22%.
For CCc1ccccc1NC(=O)CN1C(=O)c2cccnc2Sc2ccccc21 the results were Pf Dd2 inh -19%.
For Fc1ccc(C2Cn3nnc(-c4nc(C5CCCCC5)no4)c3CO2)cc1 (stereo not drawn) the results were Pf Dd2 inh inactive.
`CCOc1ccccc1CN1CCC2(CCN(C(=O)C3CC3)CC2)Oc2ccccc21` gave Pf Dd2 inh -30%.
Screening Cc1nc2c(c(-c3ccc(Cl)cc3)n1)CCN(C(=O)c1ccccc1)CC2 returned Pf Dd2 inh -17%.
`CCc1ccc(CNC(=O)c2ccc(-n3c(C)cc4c3CCC(C)C4)cc2)cc1` (stereo not drawn) gave Pf Dd2 inh 13µM*.
COc1ccc(Br)c2c1-c1nc(NC(=O)c3ccc(F)cc3)sc1C2 was read as Pf Dd2 inh 2.8µM*.
Screening CCCc1cc(=O)[nH]c(SCc2nc(-c3ccc(OCC)cc3)no2)n1 returned Pf Dd2 inh 7%.
